Assay results reported in the supplement of paper PMC10849652.
Targets with a hit are over-represented here; the source holds about 7,900 in all. About 0.6% of all pairs of compound and target were hits.

Compound: c1cn2cc(-c3ccc4cn[nH]c4c3)nc(Nc3ccc(N4CCOCC4)cc3)c2n1 [entospletinib]
Assay: log2 fold change, soluble protein after heating vs DMSO (PISA); higher = thermal stabilisation; K562 cells, 10 uM, 30 min; active = over 0.2 and 3.5 SD of the protein, either way, in both replicates (recomputed)
Outline: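 Soluble protein was quantified by TMTpro 16plex LC-MS/MS after channel sums were equalised. It was obtained as the supernatant after 21,000xg for 90 min from pooled aliquots of K562 cells (2×10^6 cells/mL, 10 μM compound, 30 min) heated for 3 min across 48°C-58°C and extracted in PBS with 0.5% NP-40 at 4°C. Thermal stability values are relative to control samples and come from duplicates. They are given as log2 fold changes.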

Chain of UniProt Q14956 (Q14956 whole entry, looked up): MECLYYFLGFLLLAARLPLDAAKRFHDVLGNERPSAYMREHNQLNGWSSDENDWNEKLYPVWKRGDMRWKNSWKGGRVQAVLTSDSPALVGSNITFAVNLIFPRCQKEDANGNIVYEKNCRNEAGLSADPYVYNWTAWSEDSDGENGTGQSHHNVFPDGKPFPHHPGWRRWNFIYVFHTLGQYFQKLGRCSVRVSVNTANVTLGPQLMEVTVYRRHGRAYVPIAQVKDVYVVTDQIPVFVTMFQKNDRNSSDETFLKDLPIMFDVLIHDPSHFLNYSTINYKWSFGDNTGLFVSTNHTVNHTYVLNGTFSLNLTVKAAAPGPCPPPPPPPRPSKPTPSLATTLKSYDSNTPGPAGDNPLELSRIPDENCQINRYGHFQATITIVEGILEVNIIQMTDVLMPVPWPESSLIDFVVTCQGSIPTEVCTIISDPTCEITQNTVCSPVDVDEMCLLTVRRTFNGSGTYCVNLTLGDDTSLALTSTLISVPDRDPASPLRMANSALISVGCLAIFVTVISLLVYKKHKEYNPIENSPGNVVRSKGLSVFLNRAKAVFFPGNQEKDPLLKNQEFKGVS
Chain of UniProt Q8WXD5 (Q8WXD5 whole entry, looked up): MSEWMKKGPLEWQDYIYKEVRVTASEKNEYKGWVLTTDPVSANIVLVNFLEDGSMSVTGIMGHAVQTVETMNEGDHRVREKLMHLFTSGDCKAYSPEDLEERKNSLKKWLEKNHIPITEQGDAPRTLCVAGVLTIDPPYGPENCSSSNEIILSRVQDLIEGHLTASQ
Chain of UniProt O43524 (O43524 whole entry, looked up): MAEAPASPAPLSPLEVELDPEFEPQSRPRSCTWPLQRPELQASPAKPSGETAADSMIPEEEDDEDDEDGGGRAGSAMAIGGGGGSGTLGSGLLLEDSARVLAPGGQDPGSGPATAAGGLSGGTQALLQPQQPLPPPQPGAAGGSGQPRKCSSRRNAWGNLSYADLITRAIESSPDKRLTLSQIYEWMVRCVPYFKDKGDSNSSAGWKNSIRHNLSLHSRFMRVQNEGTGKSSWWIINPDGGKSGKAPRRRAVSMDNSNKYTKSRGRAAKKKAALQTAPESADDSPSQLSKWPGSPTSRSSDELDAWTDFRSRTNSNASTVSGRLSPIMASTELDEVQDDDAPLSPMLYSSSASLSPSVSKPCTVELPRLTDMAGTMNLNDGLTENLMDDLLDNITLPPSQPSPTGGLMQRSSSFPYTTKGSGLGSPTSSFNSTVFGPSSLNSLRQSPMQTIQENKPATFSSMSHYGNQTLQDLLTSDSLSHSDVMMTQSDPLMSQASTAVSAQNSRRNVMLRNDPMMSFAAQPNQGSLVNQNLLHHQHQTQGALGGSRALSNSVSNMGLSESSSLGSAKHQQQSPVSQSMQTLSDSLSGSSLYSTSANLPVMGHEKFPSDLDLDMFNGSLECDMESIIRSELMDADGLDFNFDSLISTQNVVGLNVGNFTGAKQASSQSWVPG
Chain of UniProt P55795 (P55795 whole entry, looked up): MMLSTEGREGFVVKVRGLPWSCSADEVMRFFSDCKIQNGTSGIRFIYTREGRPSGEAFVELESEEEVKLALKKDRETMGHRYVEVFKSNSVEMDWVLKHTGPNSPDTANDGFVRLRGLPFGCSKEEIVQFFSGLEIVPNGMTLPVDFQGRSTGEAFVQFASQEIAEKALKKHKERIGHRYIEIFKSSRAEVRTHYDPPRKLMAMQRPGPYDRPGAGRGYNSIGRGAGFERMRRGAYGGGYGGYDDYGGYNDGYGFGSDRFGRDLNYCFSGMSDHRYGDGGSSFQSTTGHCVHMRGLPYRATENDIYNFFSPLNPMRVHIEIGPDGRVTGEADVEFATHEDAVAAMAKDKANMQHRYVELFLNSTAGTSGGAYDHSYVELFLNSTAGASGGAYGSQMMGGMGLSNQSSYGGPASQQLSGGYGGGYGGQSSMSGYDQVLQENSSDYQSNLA
Chain of UniProt Q9Y3I1 (Q9Y3I1 whole entry, looked up): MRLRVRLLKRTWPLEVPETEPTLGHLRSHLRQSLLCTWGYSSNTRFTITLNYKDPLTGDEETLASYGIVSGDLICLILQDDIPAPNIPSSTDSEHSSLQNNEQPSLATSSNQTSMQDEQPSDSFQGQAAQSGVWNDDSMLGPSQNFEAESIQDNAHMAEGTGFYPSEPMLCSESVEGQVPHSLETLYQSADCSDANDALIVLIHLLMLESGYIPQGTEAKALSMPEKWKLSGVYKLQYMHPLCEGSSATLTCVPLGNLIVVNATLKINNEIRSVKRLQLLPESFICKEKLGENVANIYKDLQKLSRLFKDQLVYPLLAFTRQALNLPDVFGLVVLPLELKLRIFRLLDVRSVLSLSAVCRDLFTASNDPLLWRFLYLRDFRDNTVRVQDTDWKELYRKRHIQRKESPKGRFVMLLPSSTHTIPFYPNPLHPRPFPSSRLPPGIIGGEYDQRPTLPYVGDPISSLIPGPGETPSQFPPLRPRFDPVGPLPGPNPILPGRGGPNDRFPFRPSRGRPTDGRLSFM
Chain of UniProt Q12894 (Q12894 whole entry, looked up): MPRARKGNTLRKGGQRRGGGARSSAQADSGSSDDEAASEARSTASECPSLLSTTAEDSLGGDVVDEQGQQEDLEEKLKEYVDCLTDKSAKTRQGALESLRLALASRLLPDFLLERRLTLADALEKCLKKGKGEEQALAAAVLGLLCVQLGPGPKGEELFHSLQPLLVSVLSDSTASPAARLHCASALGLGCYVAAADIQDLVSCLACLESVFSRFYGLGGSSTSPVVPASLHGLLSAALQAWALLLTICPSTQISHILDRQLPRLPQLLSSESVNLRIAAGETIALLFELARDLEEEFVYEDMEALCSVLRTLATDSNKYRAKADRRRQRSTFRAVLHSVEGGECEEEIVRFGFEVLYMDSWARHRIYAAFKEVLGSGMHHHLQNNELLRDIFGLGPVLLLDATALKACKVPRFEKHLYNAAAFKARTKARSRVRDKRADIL
Chain of UniProt Q13547 (Q13547 whole entry, looked up): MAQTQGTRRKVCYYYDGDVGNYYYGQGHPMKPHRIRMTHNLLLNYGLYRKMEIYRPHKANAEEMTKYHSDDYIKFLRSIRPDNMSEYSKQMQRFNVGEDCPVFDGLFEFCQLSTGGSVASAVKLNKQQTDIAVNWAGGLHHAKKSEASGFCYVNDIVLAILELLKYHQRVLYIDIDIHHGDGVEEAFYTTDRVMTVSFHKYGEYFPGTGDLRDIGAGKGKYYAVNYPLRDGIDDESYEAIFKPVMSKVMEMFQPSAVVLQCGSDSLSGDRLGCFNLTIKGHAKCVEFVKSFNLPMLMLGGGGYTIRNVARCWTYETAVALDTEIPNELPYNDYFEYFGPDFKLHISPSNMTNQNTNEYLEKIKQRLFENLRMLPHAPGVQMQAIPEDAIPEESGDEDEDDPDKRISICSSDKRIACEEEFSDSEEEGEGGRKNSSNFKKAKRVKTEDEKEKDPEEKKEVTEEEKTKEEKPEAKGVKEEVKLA
Chain of UniProt P69905 (P69905 whole entry, looked up): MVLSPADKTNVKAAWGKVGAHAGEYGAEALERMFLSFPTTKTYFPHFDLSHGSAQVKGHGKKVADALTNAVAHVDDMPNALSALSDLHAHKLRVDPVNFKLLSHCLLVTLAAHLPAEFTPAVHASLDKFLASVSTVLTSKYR
Chain of UniProt Q14C86 (Q14C86 whole entry, looked up): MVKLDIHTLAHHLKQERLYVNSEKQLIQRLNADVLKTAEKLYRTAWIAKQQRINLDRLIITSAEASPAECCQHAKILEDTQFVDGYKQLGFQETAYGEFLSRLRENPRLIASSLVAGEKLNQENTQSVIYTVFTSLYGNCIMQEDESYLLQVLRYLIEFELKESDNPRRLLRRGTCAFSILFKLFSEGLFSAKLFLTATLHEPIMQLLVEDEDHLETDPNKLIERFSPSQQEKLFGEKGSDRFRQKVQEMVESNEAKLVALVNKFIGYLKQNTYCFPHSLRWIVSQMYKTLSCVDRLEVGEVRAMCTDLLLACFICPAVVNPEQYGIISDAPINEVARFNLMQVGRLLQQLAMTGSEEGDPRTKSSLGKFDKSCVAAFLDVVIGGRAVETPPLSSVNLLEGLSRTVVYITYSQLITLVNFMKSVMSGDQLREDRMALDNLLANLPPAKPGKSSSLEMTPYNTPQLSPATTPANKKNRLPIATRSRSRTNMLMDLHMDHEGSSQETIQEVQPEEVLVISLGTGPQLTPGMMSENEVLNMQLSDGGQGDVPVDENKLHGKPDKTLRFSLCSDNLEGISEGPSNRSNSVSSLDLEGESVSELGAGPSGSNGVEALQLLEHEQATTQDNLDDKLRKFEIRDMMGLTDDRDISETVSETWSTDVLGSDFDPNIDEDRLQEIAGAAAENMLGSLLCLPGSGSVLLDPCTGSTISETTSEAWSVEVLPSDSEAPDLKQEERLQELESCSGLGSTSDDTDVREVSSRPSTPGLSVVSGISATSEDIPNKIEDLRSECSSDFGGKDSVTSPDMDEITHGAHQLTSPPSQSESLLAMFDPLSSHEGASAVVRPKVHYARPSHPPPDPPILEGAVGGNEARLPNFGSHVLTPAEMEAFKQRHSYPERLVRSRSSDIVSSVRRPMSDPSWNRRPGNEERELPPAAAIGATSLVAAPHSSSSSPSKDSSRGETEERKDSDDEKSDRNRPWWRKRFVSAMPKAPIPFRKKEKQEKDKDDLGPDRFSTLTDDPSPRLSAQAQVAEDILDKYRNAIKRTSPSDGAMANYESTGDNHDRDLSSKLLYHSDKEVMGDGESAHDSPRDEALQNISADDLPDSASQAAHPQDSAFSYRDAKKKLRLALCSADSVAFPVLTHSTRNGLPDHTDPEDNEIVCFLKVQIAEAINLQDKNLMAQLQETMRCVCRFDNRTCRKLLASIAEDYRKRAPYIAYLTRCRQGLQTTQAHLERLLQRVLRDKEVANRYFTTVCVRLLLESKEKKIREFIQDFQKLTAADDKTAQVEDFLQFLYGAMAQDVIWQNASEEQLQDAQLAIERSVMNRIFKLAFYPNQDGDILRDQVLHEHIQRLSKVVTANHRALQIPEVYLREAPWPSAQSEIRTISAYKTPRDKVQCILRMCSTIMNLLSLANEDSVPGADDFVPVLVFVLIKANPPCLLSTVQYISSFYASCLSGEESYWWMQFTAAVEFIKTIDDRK

| Target | log2 fold change |
| --- | --- |
| HDAC1 (UniProt Q13547) | -0.014 (inactive) |
| GALC (UniProt P54803) | 0.067 (inactive) |
| IFNGR1 (UniProt P15260) | -0.019 (inactive) |
| GTF3C5 isoform 3 (UniProt Q9Y5Q8) | 0.226 (inactive) |
| GPAT4 (UniProt Q86UL3) | 0.055 (inactive) |
| GOLGA8R (UniProt I6L899) | -0.056 (inactive) |
| FBXO7 (UniProt Q9Y3I1) | -0.009 (inactive) |
| FYB1 isoform 3 (UniProt O15117) | 0.036 (inactive) |
| HNRNPH2 (UniProt P55795) | 0.009 (inactive) |
| HTATIP2 isoform 3 (UniProt Q9BUP3) | 0.003 (inactive) |
| HBZ (UniProt P02008) | 0.009 (inactive) |
| GSTT1 (UniProt P30711) | 0.013 (inactive) |
| GHDC (UniProt Q8N2G8) | 0.038 (inactive) |
| FMR1 (UniProt Q06787) | 0.01 (inactive) |
| GBF1 (UniProt Q92538) | -0.005 (inactive) |
| FUBP3 (UniProt Q96I24) | 0.022 (inactive) |
| FOXO3 (UniProt O43524) | -0.107 (inactive) |
| GEMIN5 (UniProt Q8TEQ6) | 0.058 (inactive) |
| HMGN2 (UniProt P05204) | 0.111 (inactive) |
| GPNMB (UniProt Q14956) | 0 (inactive) |

| Target | log2 fold change |
| --- | --- |
| HS1BP3 (UniProt Q53T59) | -0.126 (inactive) |
| GYS1 (UniProt P13807) | 0.782 (active) |
| FBXO9 (UniProt Q9UK97) | -0.065 (inactive) |
| HECTD1 (UniProt Q9ULT8) | -0.057 (inactive) |
| GID4 (UniProt Q8IVV7) | -0.021 (inactive) |
| GEMIN6 (UniProt Q8WXD5) | 0.082 (inactive) |
| FCF1 (UniProt Q9Y324) | -0.269 (inactive) |
| HRAS (UniProt P01112) | 0.027 (inactive) |
| HRC (UniProt P23327) | 0.032 (inactive) |
| GAGE12F (UniProt P0CL80) | 0.031 (inactive) |
| GAPVD1 isoform 6 (UniProt Q14C86) | 0.045 (inactive) |
| HMG20A (UniProt Q9NP66) | -0.049 (inactive) |
| GEMIN2 (UniProt O14893) | 0.002 (inactive) |
| IFRD2 isoform 2 (UniProt Q12894) | 0.29 (inactive) |
| GGT7 (UniProt Q9UJ14) | -0.019 (inactive) |
| FBL (UniProt P22087) | 0.119 (inactive) |
| IFT80 isoform 3 (UniProt Q9P2H3) | -0.019 (inactive) |
| GTF3A (UniProt Q92664) | 0.033 (inactive) |
| HMGN1 (UniProt P05114) | 0.089 (inactive) |
| HBA1 (UniProt P69905) | 0.042 (inactive) |
